ATXN viability = cell viability loss in ATXN counter-screen; S2 cells (HEK-293 line with an ATXN2-luciferase reporter) viability, CellTiter-Fluor protease fluorescence, 24 h; Potency, µM (top dose mostly 56.7 µM), most hits filed as cytotoxic; 400,000 compounds, 0.49% hits; also: potency is read from the fitted curve at half-maximal effect; nearly all actives have a fitted effect of over 40% in size
a7 integrin act = activates integrin-mediated alleviation for muscular dystrophy | alpha7betagal myoblasts, beta-gal FDG fluorescence, 48 h | Potency, µM (doses to about 38.3 µM), inactives show top-dose activation, usual class: activators | 350,000 compounds, 0.064% hits;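 also: potency is read from the fitted curve at half-maximal effect; 100% = response of the positive control SU9516; nearly all actives have a fitted effect of over 60% in size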
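alpha7betagal+/- myoblasts (passage 13, 250/well) treated 48 h at 37C with compounds at 1:260 dilution of DMSO stock. Lysed, then beta-galactosidase activity read as FDG fluorescence (ex 480/em 540) after 30 min, with pre-read for autofluorescence.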
DRD3 agonist = agonists of human D3 dopamine receptor | P35462 | D3R DiscoveRx beta-arrestin cells, luminescence, 90 min | max activation, % | 410,000 compounds, 0.58% hits | AID 652048; in the data active = max activation above about 30%; also: 0% is about no effect
Target sequence (P35462 whole entry, looked up): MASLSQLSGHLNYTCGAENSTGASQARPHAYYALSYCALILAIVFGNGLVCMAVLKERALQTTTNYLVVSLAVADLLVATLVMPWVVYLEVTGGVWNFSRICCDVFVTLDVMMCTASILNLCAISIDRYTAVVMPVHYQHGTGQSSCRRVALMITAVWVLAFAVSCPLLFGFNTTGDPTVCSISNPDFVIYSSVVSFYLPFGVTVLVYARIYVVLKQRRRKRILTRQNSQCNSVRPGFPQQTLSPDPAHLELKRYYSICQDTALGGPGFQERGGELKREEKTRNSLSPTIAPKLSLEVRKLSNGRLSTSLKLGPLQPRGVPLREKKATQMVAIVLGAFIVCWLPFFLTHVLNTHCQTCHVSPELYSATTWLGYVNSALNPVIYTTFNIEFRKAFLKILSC
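Cells at 1500/well, incubated overnight, then treated with pinned compounds (dopamine as control) for 90 min at 37 degrees C. DiscoveRx reagent added for 30 - 60 minutes at room temperature; luminescence read.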
ATXN2 expr inh = inhibitors of ATXN2 expression | HEK-293 ATXN2-luciferase reporter, luminescence, 24 h | Potency, µM (top dose mostly 57 µM), without a hit: at the highest dose activity change, negative = inhibition, actives largely listed as inhibitors | 360,000 compounds, 0.72% hits; also: potency is read from the fitted curve at half-maximal effect; % is scaled to controls: 0 for no effect and ±100 for the full control effect; nearly all actives have a fitted effect of over 55% in size
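ATXN2-luciferase reporter cells (luciferase flanked by upstream and downstream ATXN2 gene portions) were treated 24 h at 37 °C with compounds at up to 57 uM. SteadyGlo luminescence gave expression; GF-AFC fluorescence gave viability.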
IL1B secr inh = inhibitors of inflammasome signaling (IL-1 beta secretion). THP-1 LPS/ATP IL-1B secretion, AlphaLISA, 16 h; hits give low values. 360,000 compounds, 4.7% hits. AID 743279. activity change, % at 57.5 µM; in the data active = activity change below about -50%; inconclusive = mostly about -30% to -49%; also: % is scaled to controls: 0 for no effect and ±100 for the full control effect
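THP-1 cells pretreated 1 hr with compounds (up to 57.5 uM final), then stimulated with LPS (250 ng/mL final) plus ATP (1.25 mM final); secreted IL-1B measured by AlphaLISA after 16 hr, decreased signal indicating inhibition.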
D3 antag = blocks the human D3 dopamine receptor. max response, negative = inhibition, %. P35462. D3R cells, DiscoveRx beta-arrestin luminescence, antagonist mode; hits give low values. 360,000 compounds, 2.5% hits; in the data active = max response below about -50%; inconclusive = no clear call, values can overlap the other calls; also: % is scaled to controls: 0 for no effect and ±100 for the full control effect
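Cells expressing the human receptor were seeded at 1500 cells/well, incubated overnight at 37 degrees C in 5% CO2, then exposed to library compounds with dopamine controls for 90 minutes at 37 degrees C before luminescent detection.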
Active calls of the source: *; i = inactive; ? = inconclusive; . = no result shown; [ ] = remark or other dose. Hits are enriched below; roughly 7% of the tested compounds scored in any of these assays. Unless noted, calls follow the shape of the dose curve; as a rule, active = well fitted curve in the direction sought with a large enough effect; inconclusive = small, poorly fitted or top-dose-only effect, or another doubt; inactive = no such curve, though single readings can be large; an effect the other way counts as inactive or inconclusive.

SMILES	ATXN viability	a7 integrin act	DRD3 agonist	ATXN2 expr inh	IL1B secr inh	D3 antag
COC(=O)c1ccccc1OCCCCN1CC(C)OC(C)C1 (stereo not drawn)	i	21%	0	-7%	13	-29
Cc1cc(C)cc(NC(=O)CCC(=O)Nc2cc(C)on2)c1	i	22%	-10	?	4	?
COC(=O)c1ccc(N)c(N=CC2=C(O)CC(C)(C)CC2=O)c1	i	-3%	-8	62%	4	-51*
O=C(O)C1C2C=CC(C2)C1C(=O)Nc1cccc(Cl)c1 (stereo not drawn)	i	-23%	-5	4%	13	6
O=C(OCc1cccc(C(F)(F)F)c1)c1cc([N+](=O)[O-])ccc1N1CCOCC1	i	23%	-17	-3%	-60*	?
Cc1ccc(NC(=O)c2nc[nH]c2C(=O)N[C@H](C)c2ccccc2)cc1	?	-18%	7	?	?	11
O=C(Nc1ccc2nn(-c3ccccc3)nc2c1)c1ccc(Br)o1	?	0%	17	-19%	-2	28
CN1CCN(c2cc(-c3ccccc3)nc3cc(-c4ccc(F)cc4)nn23)CC1	?	-13%	-21	?	-96*	-16
COc1c(C)cccc1C(=O)Nc1ccc(N2CCN(C(=O)c3ccccc3C)CC2)cc1	?	16%	28	20µM*	-106*	22
O=C(NCc1cccnc1)c1cccc(C(F)(F)F)c1	i	22%	-18	5%	-3	-9
O=c1[nH]c2ccccc2nc1-c1ccccc1	i	8%	1	82%	20	-3
CC(C)c1ccc(/C=C/C(=O)Nc2nc3ccc([N+](=O)[O-])cc3s2)cc1	.	5%	0	.	21	10
CSc1cccc(NC(=S)N2CCCN(Cc3ccc(F)cc3)C2)c1	i	-25%	-14	-33%	-52*	?
CCc1nc(CN2CCCC(C(=O)c3ccc4c5c(cccc35)CC4)C2)c(C)[nH]1 (stereo not drawn)	i	-69%	-20	-33%	-100*	-51*
O=C(/C=C/c1cccc([N+](=O)[O-])c1)c1ccc([N+](=O)[O-])o1	3.5µM*	-45%	-63	?	-52*	-137*
CCCN1CCC(=O)N(CCSc2ccccc2)CC1	i	34%	-21	12%	15	-6
COc1cccc2c1cc1c(=O)n(CC(=O)N3CCN(c4ccccc4F)CC3)nc(C)n12	.	.	15	.	.	.
CSc1ccc(CN2CCC(Oc3cccc(C(=O)N4CCCC4)c3)CC2)cc1	i	-16%	-7	-14%	0	-18
CSCCC(NC(=O)C1CCC(C)CC1)C(=O)OCC(=O)c1ccc(Cl)cc1 (stereo not drawn)	i	8%	-10	-17%	3	-19
CCOC(=O)C1CCCN(C2=NC(=O)/C(=C/c3ccc(OC)cc3)S2)C1 (stereo not drawn)	i	-7%	0	.	24	-11
Cc1cccn2c(=O)c(C=O)c(N3CCSCC3)nc12	i	-7%	6	.	-50*	-3
C/C(=C\C=C\c1ccccc1)C(=O)c1c(C)cc(C)[nH]c1=O	i	23%	1	7%	2	-3
O=P1(O)C=C(c2ccccc2)OC(c2ccccc2)=C1	i	-16%	1	54%	20	7
COc1cccc(C(=O)C2CCCN(Cc3cn[nH]c3C3CCCCC3)C2)c1 (stereo not drawn)	i	0%	-16	-15%	-24	-86*
COc1cc(NS(=O)(=O)c2ccc(C)cc2C)cc(OC)c1OC	i	-52%	16	-12%	24	14
COc1cccc(C(=O)C2CCCN(Cc3cccn3-c3cccnc3)C2)c1 (stereo not drawn)	i	-22%	-23	-22%	?	3
OC(CNCC1CCCO1)Cn1c2ccc(Cl)cc2c2cc(Cl)ccc21 (stereo not drawn)	?	-63%	-2	?	-80*	4

High-throughput results (PubChem)
